# Hit rate of the full screen: of about 5,500 compounds, about 2,000 (36%) were called active. Not shown: some 18% with an inconclusive outcome. The list shows a part of the results. Unmarked numbers belong to inactive results. No stated cut-off is given here; in the data, active means normalized growth mostly below about 0.91 (no sharp cut-off); inconclusive means no clear call, values can overlap the other calls; inactive means mostly above about 0.92.
# Test: chemical genetic growth profiling, strain panel (AID 1159580);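 further: tested at 20 µM; growth read once vehicle control cultures reached saturation at 30 °C; 1 = growth at the plate median or of vehicle wells; lower values mean less growth of the strain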
# Settings: S. cerevisiae deletion strains, growth OD
# [1] = locus YAR019C, strain CDC15, hits give low values
# [2] = locus YBL105C, strain PKC1, hits give low values
# [3] = locus YBR135W, strain CKS1, hits give low values
# [4] = locus YBR136W, strain MEC1, hits give low values
# [5] = locus YBR160W, strain CDC28, hits give low values
# [6] = locus YDL017W, strain CDC7, hits give low values
# [7] = locus YDL028C, strain MPS1, hits give low values
# [8] = locus YDL101C, strain DUN1, hits give low values
# [9] = locus YDL108W, strain KIN28, hits give low values
# [10] = locus YDL132W, strain cdc53, hits give low values
# [11] = locus YDL214C, strain PRR2, hits give low values
# [12] = locus YDR052C, strain DBF4, hits give low values
# [13] = locus YDR054C, strain cdc34, hits give low values
# [14] = locus YDR226W, strain ADK1, hits give low values
# [15] = locus YDR477W, strain SNF1, hits give low values
# [16] = locus YER123W, strain YCK3, hits give low values
# [17] = locus YER133W, strain GLC7, hits give low values
# [18] = locus YFL009W, strain cdc4, hits give low values
# [19] = locus YFL029C, strain CAK1, hits give low values
# [20] = locus YFR003C, strain YPI1, hits give low values
# [21] = locus YFR019W, strain FAB1, hits give low values
# [22] = locus YFR028C, strain CDC14, hits give low values
# [23] = locus YGR040W, strain KSS1, hits give low values
# [24] = locus YGR052W, strain FMP48, hits give low values
# [25] = locus YGR092W, strain DBF2, hits give low values
# [26] = locus YHR030C, strain SLT2, hits give low values
# [27] = locus YHR079C, strain IRE1, hits give low values
# [28] = locus YHR082C, strain KSP1, hits give low values
# [29] = locus YHR205W, strain SCH9, hits give low values
# [30] = locus YIL147C, strain SLN1, hits give low values
# [31] = locus YJL095W, strain BCK1, hits give low values
# [32] = locus YJL157C, strain FAR1, hits give low values
# [33] = locus YJR016C, strain ILV3, hits give low values
# [34] = locus YJR066W, strain TOR1 (second series), hits give low values
# [35] = locus YJR066W, strain TOR1, hits give low values
# [36] = locus YKL048C, strain ELM1, hits give low values
# [37] = locus YKL067W, strain YNK1, hits give low values
# [38] = locus YKL101W, strain HSL1, hits give low values
# [39] = locus YKL193C, strain SDS22, hits give low values
# [40] = locus YKL203C, strain TOR2, hits give low values
# [41] = locus YLR113W, strain HOG1, hits give low values
# [42] = locus YLR133W, strain CKI1, hits give low values
# [43] = locus YLR403W, strain SFP1, hits give low values
# [44] = locus YML070W, strain DAK1, hits give low values
# [45] = locus YMR001C, strain CDC5, hits give low values
# [46] = locus YMR205C, strain PFK2 (second series), hits give low values
# [47] = locus YMR277W, strain FCP1, hits give low values
# [48] = locus YNL006W, strain LST8, hits give low values
# [49] = locus YNL020C, strain ARK1, hits give low values
# [50] = locus YNL161W, strain CBK1, hits give low values
# [51] = locus YNL183C, strain NPR1, hits give low values
# [52] = locus YNL207W, strain RIO2, hits give low values
# [53] = locus YNL222W, strain SSU72, hits give low values
# [54] = locus YNL307C, strain MCK1 (second series), hits give low values
# [55] = locus YOL078W, strain AVO1, hits give low values
# [56] = locus YOL136C, strain PFK27, hits give low values
# [57] = locus YOR061W, strain CKA2, hits give low values
# [58] = locus YOR119C, strain RIO1, hits give low values
# [59] = locus YOR231W, strain MKK1, hits give low values
# [60] = locus YOR329C, strain SCD5, hits give low values
# [61] = locus YPL031C, strain PHO85, hits give low values
# [62] = locus YPL153C, strain RAD53, hits give low values
# [63] = locus YPL204W, strain HRR25, hits give low values
# [64] = locus YPL209C, strain IPL1, hits give low values
# [65] = locus YPL256C, strain CLN2, hits give low values
# [66] = locus YPR025C, strain CCL1, hits give low values
# [67] = locus YPR106W, strain ISR1, hits give low values
# [68] = locus YPR111W, strain DBF20, hits give low values
# [69] = strain NNK1, hits give low values
# [70] = strain TSCII, hits give low values
structure (smiles),measurement,setting,value
O=C1/C(=C/c2c[nH]c3ccccc23)CSc2ccccc21,normalized growth,[1],0.989
same,normalized growth,[2],0.975
same,normalized growth,[3],0.981
same,normalized growth,[4],0.966
same,normalized growth,[5],0.99
same,normalized growth,[6],0.983
same,normalized growth,[7],0.979
same,normalized growth,[8],0.98
same,normalized growth,[9],0.987
same,normalized growth,[10],0.99
same,normalized growth,[11],0.938
same,normalized growth,[12],0.985
same,normalized growth,[13],0.987
same,normalized growth,[14],0.983
same,normalized growth,[15],0.961
same,normalized growth,[16],0.906
same,normalized growth,[17],0.948
same,normalized growth,[18],0.988
same,normalized growth,[19],0.988
same,normalized growth,[20],0.987
same,normalized growth,[21],0.973
same,normalized growth,[22],0.98
same,normalized growth,[23],0.947
same,normalized growth,[24],1.04
same,normalized growth,[25],0.945
same,normalized growth,[26],1.07
same,normalized growth,[27],1.06
same,normalized growth,[28],1.01
same,normalized growth,[29],0.957
same,normalized growth,[30],0.965
same,normalized growth,[31],1.02
same,normalized growth,"locus YJL128C, strain PBS2, hits give low values",0.944
same,normalized growth,[32],0.943
same,normalized growth,[33],0.98
same,normalized growth,[34],0.913
same,normalized growth,[35],1.03
same,normalized growth,[36],0.949
same,normalized growth,[37],0.964
same,normalized growth,[38],0.945
same,normalized growth,[39],0.984
same,normalized growth,[40],1.02
same,normalized growth,[41],1.05
same,normalized growth,[42],0.975
same,normalized growth,[43],0.942
same,normalized growth,[44],0.944
same,normalized growth,[45],0.976
same,normalized growth,[46],0.979
same,normalized growth,[47],0.983
same,normalized growth,[48],0.993
same,normalized growth,[49],0.948
same,normalized growth,[50],0.991
same,normalized growth,[51],1.05
same,normalized growth,[52],0.997
same,normalized growth,[53],0.982
same,normalized growth,[54],0.995
same,normalized growth,[55],0.994
same,normalized growth,[56],0.931
same,normalized growth,[57],0.958
same,normalized growth,[58],0.982
same,normalized growth,[59],1.05
same,normalized growth,[60],0.99
same,normalized growth,[61],0.947
same,normalized growth,[62],0.924
same,normalized growth,[63],0.928
same,normalized growth,[64],0.989
same,normalized growth,[65],1.04
same,normalized growth,[66],0.986
same,normalized growth,[67],0.978
same,normalized growth,[68],0.979
same,normalized growth,[69],0.98
same,normalized growth,[70],0.984
O=C1Nc2ccccc2/C1=C\c1c[nH]c2ccccc12,normalized growth,[1],0.472 (active)
same,normalized growth,[2],0.627 (active)
same,normalized growth,[3],0.926
same,normalized growth,[4],0.88 (active)
same,normalized growth,[5],0.843 (active)
same,normalized growth,[6],0.717 (active)
same,normalized growth,[7],0.927
same,normalized growth,[8],0.491 (active)
same,normalized growth,[9],0.924
same,normalized growth,[10],0.628 (active)
same,normalized growth,[11],0.289 (active)
same,normalized growth,[12],0.91 (active)
same,normalized growth,[13],0.432 (active)
same,normalized growth,[14],0.84 (active)
same,normalized growth,[15],0.135 (active)
same,normalized growth,[16],0.249 (active)
same,normalized growth,[17],0.202 (active)
same,normalized growth,[18],0.526 (active)
same,normalized growth,[19],0.472 (active)
same,normalized growth,[20],0.894 (active)
same,normalized growth,[21],0.168 (active)
same,normalized growth,[22],0.753 (active)
same,normalized growth,[23],0.164 (active)
same,normalized growth,[24],0.126 (active)
same,normalized growth,[25],0.109 (active)
same,normalized growth,[26],0.101 (active)
same,normalized growth,[27],0.1 (active)
same,normalized growth,[28],0.136 (active)
same,normalized growth,[29],0.0414 (active)
same,normalized growth,[30],0.814 (active)
same,normalized growth,[31],0.0968 (active)
same,normalized growth,[32],0.239 (active)
same,normalized growth,[33],0.914
same,normalized growth,[34],0.111 (active)
same,normalized growth,[35],0.111 (active)
same,normalized growth,[36],0.325 (active)
same,normalized growth,[37],0.407 (active)
same,normalized growth,[38],0.242 (active)
same,normalized growth,[39],0.618 (active)
same,normalized growth,[40],0.123 (active)
same,normalized growth,[41],0.118 (active)
same,normalized growth,[42],0.19 (active)
same,normalized growth,[43],0.108 (active)
same,normalized growth,[44],0.219 (active)
same,normalized growth,[45],0.781 (active)
same,normalized growth,[46],0.401 (active)
same,normalized growth,[47],0.548 (active)
same,normalized growth,[48],0.454 (active)
same,normalized growth,[49],0.19 (active)
same,normalized growth,[50],0.639 (active)
same,normalized growth,[51],0.133 (active)
same,normalized growth,[52],0.605 (active)
same,normalized growth,[53],0.674 (active)
same,normalized growth,[54],0.134 (active)
same,normalized growth,[55],0.609 (active)
same,normalized growth,[56],0.254 (active)
same,normalized growth,[57],0.244 (active)
same,normalized growth,[58],0.154 (active)
same,normalized growth,[59],0.125 (active)
same,normalized growth,[60],0.612 (active)
same,normalized growth,[61],0.112 (active)
same,normalized growth,[62],0.124 (active)
same,normalized growth,[63],0.125 (active)
same,normalized growth,[64],0.694 (active)
same,normalized growth,[65],0.128 (active)
same,normalized growth,[66],0.753 (active)
same,normalized growth,[67],0.863 (active)
same,normalized growth,[68],0.93
same,normalized growth,[69],0.527 (active)
same,normalized growth,[70],0.384 (active)

# — PubChem BioAssay AID1159580 (chemical genetic matrix, 2015)
